Results from PubChem BioAssay (NCATS).
Results filed as inconclusive are left out. Activity calls are given as the source filed them. Calls follow the shape of the dose curve; as a rule, active = well fitted inhibition curve with a large enough effect; inconclusive = small, poorly fitted or top-dose-only effect; inactive = flat fitted curve, though single readings scatter. Bridge positions count the residues as written; N and C are the ends. Peptide text beside a SMILES is read from it.

What follows are molecules tested against Luciferin 4-monooxygenase (Photinus pyralis) (UniProt P08659) (assay: Biochemical firefly luciferase enzyme assay for NPC (AID 624030;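 also: purified P. pyralis luciferase at 10 nM with luciferin and ATP substrate; nearly all actives have a fitted effect of over 70% in size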)). Details: purified P. pyralis luciferase, luminescence, 5 min; series mostly up to 58.6 µM.
Outline: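 Purified P. pyralis luciferase at 10 nM in 50 mM Tris Acetate (final), luminescence read within 5 minutes of enzyme addition to compounds. Activity normalised to PTC124 versus DMSO; concentration-response curves classed by r2, magnitude and activity.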

Luciferin 4-monooxygenase (Photinus pyralis), sequence (P08659 whole entry, looked up): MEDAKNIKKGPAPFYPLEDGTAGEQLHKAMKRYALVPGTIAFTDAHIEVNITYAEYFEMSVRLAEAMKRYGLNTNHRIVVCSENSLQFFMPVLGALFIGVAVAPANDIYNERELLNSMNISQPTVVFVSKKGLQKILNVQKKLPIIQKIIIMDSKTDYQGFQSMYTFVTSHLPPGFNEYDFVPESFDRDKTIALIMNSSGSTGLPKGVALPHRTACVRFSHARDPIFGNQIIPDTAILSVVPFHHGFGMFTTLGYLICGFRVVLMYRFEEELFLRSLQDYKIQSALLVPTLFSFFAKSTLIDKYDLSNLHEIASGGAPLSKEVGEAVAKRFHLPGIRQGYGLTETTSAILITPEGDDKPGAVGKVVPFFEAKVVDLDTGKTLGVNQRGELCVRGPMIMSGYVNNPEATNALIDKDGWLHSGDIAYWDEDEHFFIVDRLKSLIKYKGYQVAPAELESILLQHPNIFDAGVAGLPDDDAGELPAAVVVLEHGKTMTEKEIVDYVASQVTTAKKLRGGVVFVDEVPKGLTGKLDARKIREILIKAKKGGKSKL

Potency, inactive:
C=C[C@]1(C)C[C@@H](OC(=O)CO)[C@]2(C)C(C)CC[C@]3(CCC(=O)[C@H]32)[C@@H](C)[C@@H]1O (some centres undefined)
CCCCC(=O)OCC(=O)[C@H]1[C@H](C)C[C@@H]2[C@@H]3C[C@@H](F)C4=CC(=O)C=C[C@]4(C)[C@@]3(F)[C@@H](O)C[C@@]21C
CC(CN1CCOCC1)C(Cc1ccccc1)(Cc1ccccc1)C(=O)N1CCCC1 (centres undefined)
C[C@@H]1O[C@@]2(CS1)CN1CCC2CC1
CC1(C)S[C@@H]2[C@H](NC(=O)[C@H](N)c3ccccc3)C(=O)N2[C@@H]1C(=O)OCOC(=O)[C@@H]1N2C(=O)C[C@@H]2S(O)(O)C1(C)C
CC[C@H]1OC(=O)C[C@@H](O)[C@H](C)[C@@H](O[C@@H]2O[C@H](C)C[C@H](N(C)C)[C@@H]2O)[C@@H](CC=O)C[C@@H](C)C(=O)/C=C\[C@]2(C)O[C@H]2[C@@H]1C
CO[C@H]1C[C@@H](O[C@@H]2[C@@H](C)O[C@@H](O[C@@H]3/C(C)=C/CC4C[C@@H](C[C@]5(C=C[C@@H](C)[C@H](C6CCCCC6)O5)O4)OC(=O)[C@@H]4C=C(C)[C@@H](O)[C@H]5OC/C(=C\C=C\[C@@H]3C)[C@]54O)C[C@H]2OC)O[C@@H](C)[C@@H]1O
Cc1c(N)nc([C@@H](CC(N)=O)NC[C@H](N)C(N)=O)nc1C(=O)N[C@H](C(=O)N[C@@H](C)[C@@H](O)[C@@H](C)C(=O)N[C@H](C(=O)NCCc1nc(-c2nc(C(=O)NCCCN[C@H](C)c3ccccc3)cs2)cs1)[C@H](C)O)[C@@H](O[C@H]1O[C@@H](CO)[C@H](O)[C@@H](O)[C@H]1O[C@H]1O[C@@H](CO)[C@@H](O)[C@H](OC(N)=O)[C@H]1O)c1cnc[nH]1
COc1ccc2c(C(=S)N(C)CC(=O)O)cccc2c1C(F)(F)F
CC(=O)SC1CC2=CC(=O)CCC2(C)C2CCC3(C)C(CCC34CCC(=O)O4)C12 (centres undefined)
C#CC1(OC(C)=O)CCC2C3CCC4=CC(OC(C)=O)CCC4C3CCC21C (centres undefined)
O=C1OC2C(O)C(O)OC2C1O (centres undefined)
CCCCC/C=C/C/C=C/CCCCCCCC(=O)NC(C)c1ccccc1 (centres undefined)
O=S(=O)(O)OCC1OC(OC2(COS(=O)(=O)O)OC(COS(=O)(=O)O)C(OS(=O)(=O)O)C2OS(=O)(=O)O)C(OS(=O)(=O)O)C(OS(=O)(=O)O)C1OS(=O)(=O)O (centres undefined)
C=C1/C(=C\C=C2/CCC[C@@]3(C)[C@@H]([C@H](C)OCCC(C)(C)O)CC[C@@H]23)C[C@@H](O)C[C@@H]1O
COc1cc2c(c(OC)c1OC)-c1c(cc3c(c1OC)OCO3)CC(C)C(C)(O)C2 (centres undefined)
CO[C@@H]1[C@@H](OC2OC(C)C(OC3CC(C)(O)C(O)C(C)O3)C(N(C)C)C2O)[C@@H](CC=O)C[C@@H](C)[C@@H](OC2CCC(N(C)C)C(C)O2)/C=C/C=C/C[C@@H](C)OC(=O)C[C@H]1OC(C)=O (some centres undefined)
CO[C@@]1(NC(=O)CSC(F)F)C(=O)N2C(C(=O)O)=C(CSc3nnnn3CCO)CO[C@@H]21
CC(NC(CCc1ccccc1)C(=O)O)C(=O)N1CCCC1C(=O)O (centres undefined)
Cc1nc2n(c(=O)c1CCN1CCC(c3noc4cc(F)ccc34)CC1)CCC[C@@H]2O
NCCCCC(NC(=O)C1CCCN1C(=O)C1CSSCC(N)C(=O)NC(Cc2ccccc2)C(=O)NC(Cc2ccccc2)C(=O)NC(CCC(N)=O)C(=O)NC(CC(N)=O)C(=O)N1)C(=O)NCC(N)=O (centres undefined) (H-CFFQNCPKG-NH2; disulfide 1-6; configuration not given here)
CC[C@H]1OC(=O)[C@H](C)[C@@H](O[C@H]2C[C@@](C)(OC)[C@@H](O)[C@H](C)O2)[C@H](C)[C@@H](O[C@@H]2O[C@H](C)C[C@H](N(C)C)[C@H]2O)[C@](C)(O)C[C@@H](C)[C@@H]2N[C@@H](COCCOC)O[C@H]([C@H]2C)[C@]1(C)O
CCCCCCCCCCCCCCCC(=O)O[C@@H]1CC(C)=C(\C=C/C(C)=C\C=C/C(C)=C\C=C\C=C(C)\C=C\C=C(C)\C=C\C2=C(C)C[C@@H](OC(=O)CCCCCCCCCCCCCCC)CC2(C)C)C(C)(C)C1
CO/N=C(\C(=O)N[C@@H]1C(=O)N2C(C(=O)OCOC(=O)C(C)(C)C)=C(C)CS[C@H]12)c1csc(N)n1
